Screens as filed in PubChem.
p53 reactivator – mutant p53 re-activation in reporter cells; Potency, µM (highest dose often 92.2 µM), usual class: activators; H1299 p53-A138V BP100-luciferase reporter, luminescence, 24 h; 0.063% of 320,000 active; further: nearly all actives have a fitted effect of over 45% in size
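p53-null H1299 cells stably carrying temperature-sensitive p53-A138V and a BP100-luciferase reporter were pinned with compounds (4-point, 1:5 series) and held 24 hrs at 37 deg C. Luminescence was read 10 min after detection reagent.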
LDHA block – LDHA (human) enzyme inhibition; purified LDHA, NADH/diaphorase-resazurin fluorescence; active compounds read low; P00338; AID 1347041; 0.15% of 480,000 active; activity change, % (values are at about 110 or 230 µM); in the data active means activity change below about -30%; inconclusive means mostly about -25% to -30%
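Human LDH5 at 2 nM final in Tris HCl pH 7.4 with 0.06 mM NADH and 0.2 mM pyruvate, reacted 5 minutes at room temperature. Remaining NADH coupled via diaphorase/resazurin; resorufin fluorescence read at 0 and 20 minutes, normalized to enzyme-free and DMSO wells.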
GLP-1R agonist – agonists of human GLP-1 receptor | P43220 | HEK293 GLP-1R CRE-luciferase, luminescence, 4-6 h; cells express a hypersensitive GLP-1R form | Potency, µM (top dose mostly 45.6 µM), usual class: activators | 0.007% of 380,000 active | AID 624172
Target sequence (P43220 whole entry, looked up): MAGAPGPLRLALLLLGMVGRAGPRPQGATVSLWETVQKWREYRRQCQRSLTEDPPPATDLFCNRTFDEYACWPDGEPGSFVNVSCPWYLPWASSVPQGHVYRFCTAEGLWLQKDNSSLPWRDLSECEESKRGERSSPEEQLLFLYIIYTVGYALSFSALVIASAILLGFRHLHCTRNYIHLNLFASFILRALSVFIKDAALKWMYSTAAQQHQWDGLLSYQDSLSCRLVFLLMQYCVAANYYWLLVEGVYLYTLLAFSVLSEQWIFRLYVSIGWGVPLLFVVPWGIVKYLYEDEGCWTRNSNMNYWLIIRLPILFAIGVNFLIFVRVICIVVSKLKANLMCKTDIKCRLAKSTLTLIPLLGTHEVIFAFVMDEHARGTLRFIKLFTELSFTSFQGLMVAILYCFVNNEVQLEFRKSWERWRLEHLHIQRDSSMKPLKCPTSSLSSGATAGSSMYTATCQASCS
GLP1R cytotox – cytotoxic in the GLP-1 receptor inverse agonist counter-screen. 0.13% of 410,000 active. Potency, µM (doses to about 38.3 µM), actives largely listed as inhibitors. HEK293 cAMP-luciferase reporter cells, luminescence, 24 h;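 further: loss of luciferase light is scored as toxicity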
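Cells in DMEM/10% Nu serum/1% pen-strep, 1536-well format. Pre-incubated 12 h, dosed with 23 nL compound, incubated a further 24 h. Luciferase detection, 12 min at room temp, luminescence.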
GLP1R inv ag – acts as inverse agonist at human GLP-1 receptor. Potency, µM (top dose mostly 38.3 µM), hits mostly inhibitors. 1.6% of 410,000 active. HEK293 GLP-1R CRE-luciferase, luminescence, 24 h; GLP-1R form is constitutively active; further: nearly all actives have a fitted effect of over 55% in size
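HEK293 cells stably co-expressing a cAMP-responsive luciferase reporter and constitutively active GLP-1R were seeded, incubated 12 h, then exposed to compounds for 24 h at 37 C. Luminescence was read 12 min after detection reagent; inverse agonists lower signal.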
ClpP mod – qHTS Assay for Activators of ClpP | ATP-dependent Clp protease proteolytic subunit (Bacillus subtilis (strain 168)), P80244 | purified B. subtilis ClpP, FRET peptide cleavage, 20 min | Potency, µM (titrated, usually from 57.5 µM) | 1.9% of 340,000 active; active means well fitted falling curve with a large enough effect; inconclusive means small, poorly fitted or top-dose-only effect; inactive means no such curve, though single readings can be large or run the other way; further: the source files actives as falling curves though it sought activators and does not explain the sign; nearly all actives have a fitted effect of over 65% in size
Target sequence (P80244 whole entry, looked up): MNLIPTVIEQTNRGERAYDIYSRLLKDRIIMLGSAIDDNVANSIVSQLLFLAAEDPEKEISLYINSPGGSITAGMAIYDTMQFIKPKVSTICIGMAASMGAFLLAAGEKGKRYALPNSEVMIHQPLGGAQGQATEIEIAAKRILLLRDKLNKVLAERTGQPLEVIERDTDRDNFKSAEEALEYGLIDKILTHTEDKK
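FRET quenching reversal measured ClpP activation: 10 microg/mL B. subtilis ClpP at pH 8 with the FRET-FV decapeptide, read at 430 nm after 320 nm excitation. The 20-min minus 0-min signal was scaled between DMSO/no-enzyme wells and ADEP (5.8 microM final).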
A number is an active result; – = inactive; ? = inconclusive; · = not tested or not shown. Hits are enriched below; roughly 2.9% of the tested compounds scored in any of these assays. Unless noted, the call rests on the fitted dose curve; in most records, active means well fitted curve in the direction sought with a large enough effect; inconclusive means small, poorly fitted or top-dose-only effect, or another doubt; inactive means no such curve, though single readings can be large; an effect the other way counts as inactive or inconclusive.

SMILES	p53 reactivator	LDHA block	GLP-1R agonist	GLP1R cytotox	GLP1R inv ag	ClpP mod
COc1ccc2nc(-c3ccccc3)nc(SC)c2c1	·	–	–	–	–	22.4µM
CCOC(=O)N/N=C1\CCc2ccccc21	?	–	–	–	–	31.6µM
C/C(=N\NC(=O)C1(C)CC1(Br)Br)c1cccc(NC(=O)C2CCC2)c1 (centres undefined)	–	–	–	–	?	22µM
O=C(CN1CCC(n2nnc3cc(C(F)(F)F)ccc32)CC1)Nc1ccc2c(c1)CCC2	–	–	–	–	4.5µM	–
Cc1noc(C)c1CSCC(=O)Nc1cc(C(F)(F)F)ccc1N1CCCCC1	–	–	–	–	?	–
CC(C)c1ccccc1NC(=O)c1cc2ccccc2oc1=O	·	–	·	·	·	·
Cn1c(=N)n(CC(=O)c2ccccc2)c2ccccc21	–	–	–	–	11µM	·
Cc1ccc(NC(=O)CCNC(=O)C2CCCC2)cc1	·	–	·	·	·	·
CC(=O)N1CCN(c2nc(CC(C)C)c3c(c2C#N)CCC3)CC1	–	–	–	–	–	–
CS(=O)(=O)N(CC(=O)NCCSCc1ccccc1)c1cc(C(F)(F)F)ccc1Cl	·	–	·	–	11µM	–
COc1ccc(Cn2c(N)c(S(=O)(=O)c3cccs3)c3nc4ccccc4nc32)cc1	–	–	–	–	–	8.91µM
CCC(NC(=O)Cc1c(C)c2ccc(OC)c(C)c2oc1=O)C(=O)NC(Cc1ccc(Cl)cc1)C(=O)O (centres undefined)	–	–	–	–	–	–
CCOC(=O)CC1(C)OCC(C[N+]2(C)CCCCC2)O1 (centres undefined)	–	–	–	–	–	·
COc1ccccc1C(CNC(=O)c1ccc(NS(=O)(=O)c2ccc(F)c(C)c2)cc1)N(C)C (centres undefined)	–	–	–	–	?	–
CC(C)c1nc2c(c(=O)c3ccccc3n2C)c(=O)n1-c1ccc(F)cc1	–	–	–	–	–	28µM
CCc1ccc(NS(=O)(=O)c2ccc3[nH]cc(C(=O)N4CCc5ccccc54)c(=O)c3c2)cc1	?	–	–	–	?	–
Cc1csc(CNC(=O)c2ccc(C)c(C)c2)n1	·	–	·	·	·	·
COc1ccc(CCNC(=O)c2ccccc2NS(=O)(=O)c2c(F)cccc2F)cc1	–	–	–	–	–	·
Cc1ccc(CNC(=O)c2cc3c(s2)-c2ccc(Cl)cc2SC3)cc1	·	–	·	–	–	–
Cc1cccc(-c2nc(NCCCN3CCOCC3)c3ccccc3n2)c1	–	–	–	?	8.91µM	–
Cc1c(C)n(CCCN(C)C)c2ncnc(NC3CCCCC3)c12	–	–	–	–	4µM	·
Cc1c(NC(=O)c2cccc(S(=O)(=O)N(C)C)c2)c(=O)n(-c2ccccc2)n1C	·	–	·	·	·	·
COc1ccc(C(=O)C[n+]2ccc(Cl)c3ccc(Cl)cc32)cc1	·	-60	·	·	·	–
CCOC(=O)[C@@H]1[C@H]2COc3cc(OC)ccc3[C@@H]2N2C(=O)N(c3ccc(C)cc3)C(=O)[C@@]12C	·	–	–	–	–	–
COc1ccc(-c2cc(C(F)F)n3ncc(C(=O)NCC4CCCO4)c3n2)cc1 (centres undefined)	–	–	–	–	–	22µM
SMILES	p53 reactivator	LDHA block	GLP-1R agonist	GLP1R cytotox	GLP1R inv ag	ClpP mod
CCCN(CC(=O)Nc1ccccc1OC)C(=O)Cc1ccccc1F	–	–	–	–	–	·
CN(C)CCCOC(=O)COc1ccc(Br)cc1	–	–	–	–	–	–
CCn1cc(CN2CCC(C(=O)Nc3ccc(Oc4ccccc4)nc3)CC2)cn1	–	–	–	–	–	–
CC1CCN(c2nc3c(S(=O)(=O)c4cccc(Cl)c4)nnn3c3ccsc23)CC1	·	–	·	–	–	22µM
O=C(CCl)Nc1c2c(nn1-c1ccccc1)CSC2	–	–	–	–	?	·
CCOC(=O)c1cc(-c2ccc(OC)cc2)nc2c1c(C)nn2CCC#N	–	–	?	–	–	25µM
N#CC1(c2ccccc2)CCN(S(=O)(=O)c2ccc(OC(F)(F)F)cc2)CC1	–	–	–	–	10µM	–
CC[C@@H](C)[C@H](CN[C@H](CNC)C(C)C)NC[C@@H](C)c1ccc(CC(C)C)cc1	·	–	–	11µM	?	–
COCCCNC(=S)N1CCN(C(c2ccccc2)c2ccccc2)CC1	–	–	–	–	10µM	–
O=C(NC(=S)Nc1cc(Cl)ccc1N1CCOCC1)c1ccc(-c2cccc(Cl)c2)o1	–	–	–	–	–	–
Cc1nc2nc[nH]n2c(=O)c1NS(=O)(=O)c1ccc([N+](=O)[O-])cc1	–	–	–	–	–	·
Cn1nc(-c2ccccc2)cc1NC(=O)c1ccccc1	–	–	–	–	?	–
Nc1ccc(C(=O)N/N=C/c2cn(Cc3cccc(F)c3)c3ccccc23)cc1	–	–	–	–	5µM	–
COC(=O)c1ccc(COc2ccc(C3C4=C(CCCC4=O)Nc4onc(C)c43)cc2)cc1 (centres undefined)	–	–	–	–	?	28µM
COc1ccc(C2=[N+]([O-])C(C)(C)C(c3ccccc3)=N2)cc1	–	–	–	–	?	·
Cc1nc2nc(NCc3cccs3)nn2c(C)c1Cl	–	–	–	–	–	13µM
CCOC(=O)CC(=O)CSc1nc2cc(C)ccc2cc1C	–	–	–	–	10µM	–
COc1ccc(-c2cc(C(=O)Nc3cccnc3Cl)no2)cc1	–	–	–	–	–	·
CC(C)(CN1CCNCC1)NS(=O)(=O)c1ccc(Cl)cc1	–	–	–	?	2µM	–
COCCNC(=O)C(c1ccccc1C)N(C(=O)Cn1nnc2ccccc21)c1cccnc1 (centres undefined)	–	–	–	–	–	–
COc1ccccc1-c1ccc(/C=C2/C=C(CC(C)C)OC2=O)o1	–	–	–	–	–	35µM
O=C(/C=C/c1ccc(OCc2cccc(Cl)c2)cc1)N1CCOCC1	–	–	–	–	6.3µM	·
Cc1ccc(C2CN(c3ccccc3)CC2C(=O)c2ccc(F)cc2)cc1 (centres undefined)	–	–	–	–	10µM	?
CC[C@H](C)[C@@H](CNC)NC[C@@H](Cc1ccc(O)cc1)NCC(C)(C)C	–	–	–	?	?	–
COc1ccc(CNC(=O)CSc2ccc3c(c2)OCCCO3)cc1	·	–	·	·	·	·
O=C(N1CCCCC1)N1CCN(C(c2ccccc2)c2ccccc2)CC1	–	–	–	–	5µM	–
